Test results: PubChem BioAssay AID1159580 (chemical genetic matrix, 2015)
The whole screen tested about 5,500 compounds, of which about 2,000 (36%) were called active. About 18% were inconclusive and are not listed. Cut-off read from the data, not from the text of the source: active = normalized growth mostly below about 0.91 (no sharp cut-off); inconclusive = no clear call, values can overlap the other calls; inactive = mostly above about 0.92. The list shows a part of the results.

Test: chemical genetic growth profiling, strain panel (AID 1159580);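 note: tested at 20 µM; growth read once vehicle control cultures reached saturation at 30 °C; 1 = growth at the plate median or of vehicle wells; lower values mean less growth of the strain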
Details: S. cerevisiae deletion strains, growth OD
[1] = locus YDL101C, strain DUN1, stronger effect = lower value
[2] = locus YHR030C, strain SLT2, stronger effect = lower value
[3] = locus YAL013W, strain DEP1, stronger effect = lower value
[4] = locus YBR229C, strain ROT2, stronger effect = lower value
[5] = locus YDR150W, strain NUM1, stronger effect = lower value
[6] = locus YEL061C, strain CIN8, stronger effect = lower value
[7] = locus YGR078C, strain PAC10, stronger effect = lower value
[8] = locus YHR087W, strain rtc3, stronger effect = lower value
[9] = locus YJR043C, strain POL32, stronger effect = lower value
[10] = locus YJR075W, strain HOC1, stronger effect = lower value
[11] = locus YLR039C, strain RIC1, stronger effect = lower value
[12] = locus YLR058C, strain SHM2 (second series), stronger effect = lower value
[13] = locus YLR085C, strain ARP6, stronger effect = lower value
[14] = locus YLR262C, strain YPT6, stronger effect = lower value
[15] = locus YML094W, strain GIM5, stronger effect = lower value
[16] = locus YMR219W, strain ESC1, stronger effect = lower value
[17] = locus YMR263W, strain SAP30, stronger effect = lower value
[18] = locus YNL153C, strain GIM3, stronger effect = lower value
[19] = locus YNL298W, strain CLA4 (second series), stronger effect = lower value
[20] = locus YNL322C, strain KRE1, stronger effect = lower value
[21] = locus YNR030W, strain Alg12, stronger effect = lower value
[22] = locus YOL006C, strain TOP1, stronger effect = lower value
[23] = locus YPL055C, strain LGE1, stronger effect = lower value
[24] = locus YPL241C, strain CIN2, stronger effect = lower value
[25] = locus YPR135W, strain CTF4, stronger effect = lower value
[26] = locus YKL190W, strain CNB1, stronger effect = lower value
[27] = locus YMR307W, strain GAS1, stronger effect = lower value

Measured: normalized growth

CCOC(=O)c1ccc(N=Cc2cc(Cl)cc(Cl)c2O)cc1
inactive: locus YAR019C, strain CDC15, stronger effect = lower value 0.934 | locus YBL105C, strain PKC1, stronger effect = lower value 0.949 | locus YBR135W, strain CKS1, stronger effect = lower value 0.95 | locus YBR136W, strain MEC1, stronger effect = lower value 0.954 | locus YBR160W, strain CDC28, stronger effect = lower value 0.946 | locus YDL017W, strain CDC7, stronger effect = lower value 0.94 | locus YDL028C, strain MPS1, stronger effect = lower value 0.946 | [1] 0.946 | locus YDL108W, strain KIN28, stronger effect = lower value 0.948 | locus YDL132W, strain cdc53, stronger effect = lower value 0.975 | locus YDR052C, strain DBF4, stronger effect = lower value 0.95 | locus YDR226W, strain ADK1, stronger effect = lower value 0.969 | locus YFL009W, strain cdc4, stronger effect = lower value 0.964 | locus YFL029C, strain CAK1, stronger effect = lower value 0.923 | locus YFR003C, strain YPI1, stronger effect = lower value 0.939 | locus YFR028C, strain CDC14, stronger effect = lower value 0.957 | locus YIL147C, strain SLN1, stronger effect = lower value 0.937 | locus YJL128C, strain PBS2, stronger effect = lower value 0.908 | locus YJR016C, strain ILV3, stronger effect = lower value 0.963 | locus YKL193C, strain SDS22, stronger effect = lower value 0.957 | locus YMR001C, strain CDC5, stronger effect = lower value 0.943 | locus YMR277W, strain FCP1, stronger effect = lower value 0.96 | locus YNL006W, strain LST8, stronger effect = lower value 0.952 | locus YNL161W, strain CBK1, stronger effect = lower value 0.965 | locus YNL207W, strain RIO2, stronger effect = lower value 0.951 | locus YNL222W, strain SSU72, stronger effect = lower value 0.956 | locus YOL078W, strain AVO1, stronger effect = lower value 0.922 | locus YOR329C, strain SCD5, stronger effect = lower value 0.942 | locus YPL209C, strain IPL1, stronger effect = lower value 0.952 | locus YPR025C, strain CCL1, stronger effect = lower value 0.948 | locus YPR106W, strain ISR1, stronger effect = lower value 0.958 | locus YPR111W, strain DBF20, stronger effect = lower value 0.955 | strain NNK1, stronger effect = lower value 0.952 | strain TSCII, stronger effect = lower value 0.913
active: locus YDL214C, strain PRR2, stronger effect = lower value 0.3 | locus YDR477W, strain SNF1, stronger effect = lower value 0.289 | locus YER123W, strain YCK3, stronger effect = lower value 0.157 | locus YER133W, strain GLC7, stronger effect = lower value 0.344 | locus YFR019W, strain FAB1, stronger effect = lower value 0.153 | locus YGR040W, strain KSS1, stronger effect = lower value 0.349 | locus YGR052W, strain FMP48, stronger effect = lower value 0.257 | locus YGR092W, strain DBF2, stronger effect = lower value 0.135 | [2] 0.135 | locus YHR079C, strain IRE1, stronger effect = lower value 0.131 | locus YHR082C, strain KSP1, stronger effect = lower value 0.2 | locus YHR205W, strain SCH9, stronger effect = lower value 0.221 | locus YJL095W, strain BCK1, stronger effect = lower value 0.136 | locus YJL157C, strain FAR1, stronger effect = lower value 0.181 | locus YJR066W, strain TOR1 (second series), stronger effect = lower value 0.289 | locus YJR066W, strain TOR1, stronger effect = lower value 0.169 | locus YKL048C, strain ELM1, stronger effect = lower value 0.405 | locus YKL067W, strain YNK1, stronger effect = lower value 0.274 | locus YKL101W, strain HSL1, stronger effect = lower value 0.323 | locus YKL203C, strain TOR2, stronger effect = lower value 0.296 | locus YLR113W, strain HOG1, stronger effect = lower value 0.166 | locus YLR133W, strain CKI1, stronger effect = lower value 0.208 | locus YLR403W, strain SFP1, stronger effect = lower value 0.166 | locus YML070W, strain DAK1, stronger effect = lower value 0.198 | locus YMR205C, strain PFK2 (second series), stronger effect = lower value 0.308 | locus YNL020C, strain ARK1, stronger effect = lower value 0.175 | locus YNL183C, strain NPR1, stronger effect = lower value 0.229 | locus YNL307C, strain MCK1 (second series), stronger effect = lower value 0.175 | locus YOL136C, strain PFK27, stronger effect = lower value 0.153 | locus YOR061W, strain CKA2, stronger effect = lower value 0.193 | locus YOR119C, strain RIO1, stronger effect = lower value 0.368 | locus YOR231W, strain MKK1, stronger effect = lower value 0.131 | locus YPL031C, strain PHO85, stronger effect = lower value 0.245 | locus YPL153C, strain RAD53, stronger effect = lower value 0.213 | locus YPL204W, strain HRR25, stronger effect = lower value 0.196 | locus YPL256C, strain CLN2, stronger effect = lower value 0.152

CCOC(=O)CCC(C#N)(c1ccc(Cl)cc1)N1CCOCC1 (stereo unspecified)
inactive: [3] 0.99 | [4] 0.997 | [1] 1.04 | [5] 1.05 | [6] 1 | [7] 1.01 | [2] 0.979 | [8] 0.978 | [9] 1.02 | [10] 1.01 | [11] 1.11 | [12] 0.982 | [13] 0.962 | [14] 1.01 | [15] 0.99 | [16] 0.983 | [17] 1.02 | [18] 0.993 | [19] 0.996 | [20] 0.988 | [21] 0.985 | [22] 0.904 | [23] 0.943 | [24] 0.992 | [25] 1.01

CCOC(=O)c1ccc(N2CCOCC2)c(N=Cc2cc(Cl)ccc2O)c1
active: [4] 0.901 | locus YDL134C, strain PPH21, stronger effect = lower value 0.781 | [6] 0.757 | [7] 0.892 | [2] 0.266 | [10] 0.855 | [26] 0.678 | [11] 0.434 | [13] 0.508 | [14] 0.38 | [15] 0.822 | [27] 0.41 | [19] 0.754 | [21] 0.885 | [22] 0.323 | [25] 0.516
inactive: [3] 0.94 | [1] 0.928 | [5] 0.91 | [8] 0.915 | [9] 0.946 | [12] 0.96 | [16] 0.947 | [17] 0.917 | [18] 0.951 | [20] 0.99 | [23] 0.884 | [24] 0.908

CCOC(=O)c1ccc(NC(=S)N2CCOCC2)cc1
inactive: [3] 1.01 | [4] 0.979 | locus YCL061C, strain MRC1, stronger effect = lower value 0.939 | [1] 0.978 | [5] 0.945 | [6] 0.985 | [7] 0.99 | [2] 0.956 | [8] 0.974 | [9] 0.962 | [10] 0.947 | [26] 1.01 | [11] 1 | [12] 1.02 | [13] 0.991 | [14] 1 | [15] 0.978 | [16] 0.999 | [17] 0.933 | [27] 0.965 | [18] 0.982 | [19] 0.951 | [20] 1.01 | [21] 1.01 | [22] 0.805 | [23] 0.888 | [24] 0.988 | [25] 0.972
